GLP1R cytotox = qHTS of GLP-1 Receptor Inverse Agonists: Cytotox Screen | HEK293 cAMP-luciferase reporter cells, luminescence, 24 h | Potency, µM (doses to about 38.3 µM), inactives show top-dose activity change, negative = inhibition, most hits filed as inhibitors | hit rate 0.13% among 410,000 | AID 624418, 2012;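 further: loss of luciferase light is scored as toxicity; on the % scale 0 is the no-effect control and ±100 the full control effect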
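1536-well qHTS counterscreen of the MLSMR; 200 cells/uL, 12 h pre-incubation, 23 nL cpd, 24 h at 37 deg C 5% CO2, luciferase detection reagent, 12 min RT, luminescence. Inhibition = undesired.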
BRCA1 expr act = qHTS Assay to Identify Small Molecule Activators of BRCA1 Expression; MCF7-BRCA1-FFLuc reporter, luminescence, 48 h; response scale: scaled: vehicle 0%, 10 µM genistein 100%; Potency, µM (highest dose often 46.1 µM), for inactives: at the highest dose activation, hits mostly activators; hit rate 1.1% among 380,000; further: nearly all actives have a fitted effect of over 80% in size
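MCF7-BRCA1-FFLuc, 2000 cells/well; 2 h attach, 37 °C/5% CO2; compound 48 h; luciferase substrate 15 min; luminescence end-point. Norm. to genistein 10 microM max activation and DMSO; concentration-response curves fitted.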
GLP1R ag = qHTS of GLP-1 Receptor Agonists | hit rate 0.007% among 380,000 | HEK293 GLP-1R CRE-luciferase, luminescence, 4-6 h; cells express a hypersensitive GLP-1R form | Potency, µM (highest dose often 45.6 µM), for the others: at the highest dose activation, hits mostly activators; further: % of control where 0% means no effect
Target sequence (P43220 whole entry, looked up): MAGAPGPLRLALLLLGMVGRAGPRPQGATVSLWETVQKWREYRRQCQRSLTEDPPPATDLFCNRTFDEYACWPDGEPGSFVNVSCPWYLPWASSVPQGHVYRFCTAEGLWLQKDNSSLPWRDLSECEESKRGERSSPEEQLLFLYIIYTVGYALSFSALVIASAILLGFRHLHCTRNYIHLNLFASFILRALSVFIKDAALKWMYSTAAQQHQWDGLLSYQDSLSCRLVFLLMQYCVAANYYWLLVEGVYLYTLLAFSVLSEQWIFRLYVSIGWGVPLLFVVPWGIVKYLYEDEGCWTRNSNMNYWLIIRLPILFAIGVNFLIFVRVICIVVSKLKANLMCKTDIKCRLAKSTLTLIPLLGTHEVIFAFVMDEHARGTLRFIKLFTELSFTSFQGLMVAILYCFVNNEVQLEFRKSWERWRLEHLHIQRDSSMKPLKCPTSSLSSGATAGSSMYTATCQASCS
GLP-1R inv ag = qHTS of GLP-1 Receptor Inverse Agonists (Inhibition Mode) | Glucagon-like peptide 1 receptor (Homo sapiens), P43220 | HEK293 GLP-1R CRE-luciferase, luminescence, 24 h; GLP-1R form is constitutively active | Potency, µM (top dose mostly 38.3 µM), without a hit: at the highest dose activity change, negative = inhibition, hits mostly inhibitors | hit rate 1.6% among 410,000 | AID 624417, 2012; further: on the % scale 0 is the no-effect control and ±100 the full control effect; nearly all actives have a fitted effect of over 55% in size
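Inverse agonists were sought by their lowering of basal cAMP reporter luciferase output in HEK293 cells stably carrying constitutively active human GLP-1R, after 24 h compound treatment.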
Integrin act MD = qHTS for Activators of Integrin-Mediated Alleviation for Muscular Dystrophy; alpha7betagal myoblasts, beta-gal FDG fluorescence, 48 h; Potency, µM (highest dose often 38.3 µM), for inactives: top-dose activation, most hits filed as activators; hit rate 0.064% among 350,000; AID 624291, 2012;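 further: 100% = response of the positive control SU9516; nearly all actives have a fitted effect of over 60% in size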
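alpha7betagal+/- myoblasts (passage 13, 250/well) treated 48 h at 37C with compounds at 1:260 dilution of DMSO stock. Lysed, then beta-galactosidase activity read as FDG fluorescence (ex 480/em 540) after 30 min, with pre-read for autofluorescence.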
* marks the source's active call; other numbers are inactive results; [ ] = remark or other dose. Compounds with a hit are over-represented: about 2.7% of the library has one in this group of screens. The call rests on the fitted dose curve; in most records, active means well fitted curve in the direction sought with a large enough effect; inconclusive means small, poorly fitted or top-dose-only effect, or another doubt; inactive means no such curve, though single readings can be large; an effect the other way counts as inactive or inconclusive. Potency means the concentration at half of the fitted maximal effect.

`CC(=O)C1=C(OC(=O)C(C)C)c2ccccc2S(=O)(=O)N1Cc1ccccc1` gave GLP1R cytotox -1% and GLP-1R inv ag -4%.
N#Cc1ccccc1NC(=O)C(=O)NCCc1csc(-c2ccc(C(F)(F)F)cc2)n1 was read as GLP1R cytotox 8% and GLP-1R inv ag 16%.
For Cc1ccc(OCCSc2nc3ccccc3n2CC(=O)NC(C)C)cc1 the results were GLP1R cytotox 8%, BRCA1 expr act 0% and GLP-1R inv ag 10%.
O=C(NCc1ccccc1Cl)c1ccc(NC(=O)N2CCSc3ccccc32)cc1 was read as GLP1R cytotox -3% and GLP-1R inv ag inconclusive.
For CCc1cc2c(Sc3nc4ccccc4s3)ncnc2s1 the results were GLP1R cytotox -28%, BRCA1 expr act -30%, GLP1R ag 12%, GLP-1R inv ag 3.5µM* and Integrin act MD -58%.
`CC1CCC(NC(=O)c2ccc(CS(=O)(=O)c3cccc(C(F)(F)F)c3)o2)CC1` (configuration not stated) gave GLP1R cytotox -14% and GLP-1R inv ag 18%.
FC(F)(F)COc1cc(-c2nnc(SCc3ccccc3)n2Cc2ccco2)cc(OCC(F)(F)F)n1 was read as GLP1R cytotox 5%, BRCA1 expr act -39%, GLP1R ag 13%, GLP-1R inv ag 10µM* and Integrin act MD 0%.
For Cc1ccc(CNC(=O)c2ccc(CSCc3ccc(Cl)cc3)o2)cc1 the results were GLP1R cytotox 3% and GLP-1R inv ag 10µM*.
For Cc1ccccc1NC(=O)Cn1nc(-c2ccccc2)nc(Cc2ccccc2)c1=O the results were GLP1R cytotox -3% and GLP-1R inv ag -1%.
For Cc1cccc(-c2nc(NCCCN3CCOCC3)c3ccccc3n2)c1 the results were GLP1R cytotox inconclusive, BRCA1 expr act -40%, GLP1R ag 11%, GLP-1R inv ag 8.9µM* and Integrin act MD -20%.
COc1ccc(C(C)C)cc1S(=O)(=O)NCCc1c(C)[nH]c2ccc(C)cc12 was read as GLP1R cytotox 2% and GLP-1R inv ag 11µM*.
For O=C(NCCOCCn1c(=O)oc2ccccc21)Nc1cccc(Cl)c1 the results were GLP1R cytotox -7%, BRCA1 expr act -6% and GLP-1R inv ag inconclusive.
`C/C(=C\C(=O)c1ccccc1)Nc1ccc(Br)c(Cl)c1` gave GLP1R cytotox 1%, BRCA1 expr act -1%, GLP1R ag -3%, GLP-1R inv ag -29% and Integrin act MD 11µM*.
Cc1ccc2oc(-c3ccc(C)c(NC(=O)c4ccc(-c5ccccc5[N+](=O)[O-])o4)c3)nc2c1 was read as GLP1R cytotox -4%, BRCA1 expr act 13%, GLP1R ag -6% and GLP-1R inv ag 7%.
Screening CCOC(=O)c1c(C)[nH]c(CCC(=O)NCc2ccc(N(C)C)cc2)c1C returned GLP1R cytotox 11% and GLP-1R inv ag -1%.
Screening Cc1nonc1CN(C)C(=O)c1cc(COc2ccc(F)cc2Cl)on1 returned GLP1R cytotox -6%, BRCA1 expr act 95%, GLP1R ag 0%, GLP-1R inv ag inconclusive and Integrin act MD inconclusive.
Screening COc1cc(OC)c(NC(=O)Cn2cnc3c(nc4n3CCCCC4)c2=O)cc1Cl returned GLP1R cytotox -1% and GLP-1R inv ag 6%.
O=C(c1ccco1)N1CCN(c2nc(C3CC3)nc3c2nnn3Cc2ccccc2Cl)CC1 was read as GLP1R cytotox 3%, BRCA1 expr act -68%, GLP1R ag 7%, GLP-1R inv ag 10µM* and Integrin act MD -33%.

Assay outcomes from PubChem BioAssay.
